# Data published in PubChem BioAssay (NCI).
# This is part of a sample that, as a whole, favours compounds with a hit. Of some 83,000 tested, about 20% had one in any assay.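 Negative percent growth values reflect cell death: -40 means 40% of the cells present at the start died, and -100 means all died.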 A number with no mark means an inactive call. Active and inactive are the calls of the source. Rule for the calls: active = growth percent below 10; inactive = the rest.
# System: MDA-MB-468 breast
# Assay: NCI-60 one-dose screen, 48 h (100 = growth as untreated, 0 = no growth, -100 = all killed)
# Settings: 10 µM unless noted
row,Compound,growth
1,COc1ccc2c(=O)cc(C(Cl)(Cl)Cl)oc2c1,-81.2% (active)
2,CC1(C)N=C(N)N=C(N)N1c1ccc(CCc2ccccc2)c(Cl)c1,-28.3% (active)
3,COc1ccc(-c2cc(-c3ccc(Cl)cc3)c(C#N)c(=O)n2Cc2ccc(C(=O)O)cc2)cc1,73.7%
4,C=C1CC[C@@H]2[C@](C)(COC(C)=O)[C@H](OC(C)=O)CC[C@@]2(C)[C@@H]1CC(Nc1ccc(S(=O)(=O)Nc2ncccn2)cc1)C1=CCOC1=O (some centres not stated),-54% (active)
5,CN(Cc1cc(Cl)cc(Cl)c1O)Cc1cc(Cl)cc(Cl)c1O,36.5%
6,O=C(/C=C/c1cccc(Cl)c1)c1cccc(OCCCCOc2cccc(C(=O)/C=C/c3cccc(Cl)c3)c2)c1,99.2%
7,COc1cc(Cl)cc(-c2nn(C(=O)NS(=O)(=O)c3ccc(Cl)cc3)cc2-c2ccncc2)c1,83.7%
8,CCN1C(=O)N(CC)C2C1N=C(SC)N2/N=C/C=C/c1ccccc1OC (configuration not stated),1.3% (active)
9,O=C(Cc1nc2ccc([N+](=O)[O-])cc2nc1CC(=O)c1cccnc1)c1cccnc1,75.7%
10,Nc1ncc(-c2ccc3ncnc(N4CCc5ccc(Cl)cc54)c3c2)cn1,-38% (active)
11,COc1ccc2nc(N=Nc3c(O)ccc4ccccc34)sc2c1,25.3%
12,CC(=O)O[C@H]1CC[C@]2(C)[C@H]3CC=C4[C@@H]5CC(C)(C)CC[C@]5(C(=O)N5CCN(CCC#N)CC5)CC[C@@]4(C)[C@]3(C)CC[C@H]2C1(C)C,32.2%
13,C=C(C)[C@@H]1CCC[C@]2(C(=O)OC)CC[C@]3(C)[C@@H](CC[C@@H]4[C@@]5(C)CCCNC(C)(C)[C@@H]5CC[C@]43C)[C@@H]12,65.3%
14,COc1cc(OC)c(S(N)(=O)=O)cc1C(=O)/C=C/c1ccccc1,-43.4% (active)
15,CC/C(=C(/c1ccc(Cl)cc1)c1ccc(OCCN2CCCC2)cc1)c1ccc(OC)cc1,46.5%
16,COc1nc(=O)n(C2C=CC(=O)O2)cc1F (configuration not stated),11.9%
17,CN(CC(=O)N(Cc1ccc(C2CCCCC2)cc1)c1ccc(C(=O)O)cc1)S(=O)(=O)c1c(F)c(F)c(F)c(F)c1F,-86.6% (active)
18,CCOC(=O)c1ccc(Nc2sc(C(=O)c3ccc(Br)cc3)c(N)c2C#N)cc1,1.55% (active)
19,CNCc1cccc2c1OCCOCCOCCN(C)S(=O)(=O)c1ccc(cc1)-c1cnc(N)c(n1)C(=O)N2,68.5%
20,CCCCCCCC/C=C\CCCCCCCCOc1cccc(CC(=O)NCC[N+](C)(C)C)c1,93.1%
21,CCCCC[n+]1ccc(SCC(=O)N(C)c2ccc(Oc3ccccc3)cc2)c2ccccc21,38.9%
22,COc1cccc(CC(C)=C(c2ccc(OCCN(C)C)cc2)c2ccc(OCCN(C)C)cc2)c1,-61.5% (active)
23,[2H]c1nc(Nc2ncc3cc(C(=O)N(C)C)n(C4CCCC4)c3n2)c([2H])c([2H])c1N1C([2H])([2H])C([2H])([2H])NC([2H])([2H])C1([2H])[2H],89%
24,N#Cc1ccc(/C=N/NC(=O)c2[nH]c3ccc(Br)cc3c2-c2ccccc2)s1,11.4%
25,Cn1ccnc1C(=O)C(=O)Nc1ccc(CC(=O)Nc2ccccc2)cc1,109%
26,Cc1nc2cc(Nc3nc(Nc4ccc(F)cc4)nc(N4CCCC4)n3)ccc2n1Cc1ccccc1,-63.3% (active)
27,CCC(C)(O)c1ccc(C)cc1 (configuration not stated),110%
